“And” between values parts separate entries of the source, which are not always exact repeats. Equal entries are not always repeated. The source made the active and inactive calls. How the calls were made is not given here.
Key:
[1] = liver-stage malaria parasite load reduction – cell-based, known kinase inhibitor set, luminescence, hepatoma host viability (AID 624392); details: Plasmodium liver stage in hepatoma cells, luciferase luminescence, concentration not given here; liver cell % of control: measured here: host liver cell viability; parasite % of control: stronger effect = lower value;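 further: infected cells incubated roughly two days before readout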
[2] = altered dexamethasone sensitivity, NF-kB reporter, cell-based, luciferase, IL-1B stimulus (AID 624486); details: IL-1B + dexamethasone, luminescence; percent of negative control (+Dex): actives lie on both sides, concentration not given here; z-score: measured here: IL-1B alone, no Dex;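 on percent of negative control (+Dex): 100% = mean signal of vehicle control wells on the plate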
[3] = target: Cellular tumor antigen p53 (Homo sapiens) (UniProt P04637); test: GFP-p53 level modulators in HPV16+ cells – imaging, known kinase inhibitor set, EGFP/DsRed ratio (AID 1053116); details: GFP-p53 stability, stronger effect = higher value; EGFP object count: measured here: GFP-p53 positive objects count;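 further: cells exposed to compounds for 24 h at 37 °C before reading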
[4] = inducers of IRF3 signaling, differentiated THP-1 – cell-based, PMA-stimulated THP-1, luminescence (AID 1053176); details: PMA-differentiated THP-1, IRF3 reporter luminescence; stronger effect = higher value

Cellular tumor antigen p53 (Homo sapiens), sequence (P04637 whole entry, looked up): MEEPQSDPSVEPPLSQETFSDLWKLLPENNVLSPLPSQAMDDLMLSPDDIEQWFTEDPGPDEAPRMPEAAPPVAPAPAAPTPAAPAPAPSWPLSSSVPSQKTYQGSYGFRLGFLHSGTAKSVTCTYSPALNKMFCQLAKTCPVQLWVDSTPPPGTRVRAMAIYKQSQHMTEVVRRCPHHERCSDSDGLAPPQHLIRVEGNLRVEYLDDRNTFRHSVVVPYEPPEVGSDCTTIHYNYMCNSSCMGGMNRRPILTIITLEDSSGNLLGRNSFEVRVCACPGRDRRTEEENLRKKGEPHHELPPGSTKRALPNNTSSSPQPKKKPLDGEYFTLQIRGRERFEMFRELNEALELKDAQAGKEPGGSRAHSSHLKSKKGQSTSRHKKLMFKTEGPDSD

Row | Compound | liver cell % of control [1] | parasite % of control [1] | percent of negative control (+Dex) [2] | z-score [2] | EGFP object count [3] | EGFP/DsRed ratio [3] | fraction signal [4]
1 | COc1ccccc1CCN=C1NC(=O)C(=Cc2ccc3ncccc3c2)S1 | 109% | 68.7% (inactive) | 90.5% (inactive) | -0.58 | 5 | 0.0846 (inactive) | 0.39 (active)
2 | Cn1cc(C2=C(c3cn(CCCCCN)c4ccccc34)C(=O)NC2=O)c2ccccc21 | 105% | 35.6% (inactive) | 99.5% (inactive) | 0.77 | 13.5 | 0.639 (inactive) | 0.0035 (inactive)
3 | Cc1cc(C)c2c(n1)sc1c(N)ncnc12 | 173% | 24.3% (inactive) | 68.5% (active) | -2.76 | 2.5 | 0.0145 (inactive) | 0.0035 (inactive)
4 | O=C1NC(=NCc2cccs2)OC1=Cc1ccc2ncccc2c1 | 113% | 64.9% (inactive) | 55% (active) | -4.77 | 3.5 | 0.0818 (inactive) | -0.0135 (inactive)
5 | N#Cc1cccc(C(=O)c2cnn(-c3ccc(F)cc3)c2N)c1 | 102% | 61.7% (inactive) | 114% (inactive) | 2.75 | 4.5 | 0.122 (inactive) | 0.01 (inactive)
6 | Nc1c(C(=O)c2cccc(OCC(O)CO)c2)cnn1-c1ccc(F)cc1 (stereo not given) | 125% | 58.2% (inactive) | 110% (inactive) | 1.27 | 1.5 | 0.00398 (inactive) | -0.0115 (inactive)
7 | Cn1c(-c2ccncc2)c(-c2ccc(F)cc2)c2ncccc21 | 100% | 44.7% (inactive) | 104% (inactive) | 1.04 | 3 | 0.0799 (inactive) | -0.0005 (inactive)
8 | Cn1cc(C2=C(c3cn(C)c4cc(C(N)=O)ccc34)C(=O)NC2=O)c2ccccc21 | 96.9% | 59.1% (inactive) | 95% (inactive) | -0.22 | 56.5 | 0.829 (active) | -0.0005 (inactive)
9 | Cn1c(=O)c(-c2ccccc2Cl)cc2cnc(NC3CCOCC3)nc21 | 100% | 252% (inactive) | 93% (inactive) | -0.175 | 1 | 0.00654 (inactive) | -0.0055 (inactive)
10 | O=C1NC(=NCCc2ccccc2Cl)SC1=Cc1ccc2ncccc2c1 | 121% | 44.8% (inactive) | 90% (inactive) | 0 | 4.5 | 0.105 (inactive) | -0.003 (inactive)
11 | COc1cc[nH]c1C=C1C(=O)Nc2ccccc21 | 116% | 24.2% (inactive) | 148% (active) | 6.7 | 6 | 0.263 (inactive) | -0.02 (inactive)
12 | Cn1c(=O)c(Sc2ccccc2F)cc2cnc(NC3CCOCC3)nc21 | 103% | 68.5% (inactive) | 107% (inactive) | 0.685 | 2 | 0.0407 (inactive) | -0.0075 (inactive)
13 | CC(=O)NC(Cc1ccc(OP(=O)(O)O)cc1)C(=O)NC1CCC(=O)N2CCCC(C(=O)Nc3cccc4ccccc34)N2C1=O (stereo not given) | 103% | 47% (inactive) | 104% (inactive) | 0.475 | 6.5 | 0.135 (inactive) | -0.007 (inactive)
14 | CN=C1NC(=O)C(=Cc2ccc3ncccc3c2)S1 | 82.2% | 65.3% (inactive) | 98.5% (inactive) | -0.23 | 2 | 0.0435 (inactive) | 0.0015 (inactive)
15 | CNCC1CCn2c(c(C3=C(c4cn(C)c5ccccc45)C(=O)NC3=O)c3ccccc32)C1 (stereo not given) | 101% | 45.7% (inactive) | 94.5% (inactive) | -0.52 | 1 | 0.0128 (inactive) | -0.0115 (inactive)
16 | CS(=O)(=O)CCn1c(=O)c(Oc2ccc(F)cc2F)cc2cnc(NC3CCOCC3)nc21 | 122% | 63% (inactive) | 99% (inactive) | 0.47 | 2 | 0.0579 (inactive) | 0.0015 (inactive)
17 | Cn1c(=O)c(Oc2ccc(F)cc2F)cc2cnc(NC3CCS(=O)(=O)CC3)nc21 | 106% | 43.3% (inactive) | 97.5% (inactive) | 0.51 | 5 | 0.324 (inactive) | 0.001 (inactive)
18 | COc1ccc(C2=C(c3cn(C)c4ccccc34)C(=O)NC2=O)cc1 | 131% | 39.3% (inactive) | 108% (inactive) | -0.1 | 5.5 | 0.214 (inactive) | -0.0115 (inactive)
19 | Cc1[nH]n(-c2ccccc2)c(=O)c1C(=O)c1ccccc1 | 103% | 53.4% (inactive) | 97% (inactive) | 0.12 | 5 | 0.115 (inactive) | -0.0005 (inactive)
20 | CON=C(c1ccccc1)c1cnn(-c2ccccc2)c1N | 121% | 79.3% (inactive) | 98.5% (inactive) | 0.245 | 3.5 | 0.128 (inactive) | 0.0055 (inactive)

Row | Compound | liver cell % of control [1] | parasite % of control [1] | percent of negative control (+Dex) [2] | z-score [2] | EGFP object count [3] | EGFP/DsRed ratio [3] | fraction signal [4]
21 | COc1ccc(F)cc1C(=O)c1cnc(NC2CCN(S(C)(=O)=O)CC2)nc1N | 97.2% | 587% (inactive) | 96.5% (inactive) | -0.18 | 4.5 | 0.0651 (inactive) | -0.009 (inactive)
22 | Cn1cc(C2=C(c3ccsc3)C(=O)NC2=O)c2ccccc21 | 108% | 30% (inactive) | 92.5% (inactive) | -0.045 | 3.5 | 0.27 (inactive) | -0.0155 (inactive)
23 | CN1CCN(c2ccc(Nc3nc(N)c(C(=O)c4ccc5c(c4)OCCO5)s3)cc2)CC1 | 108% | 46.7% (inactive) | 138% (inactive) | 3.58 | 4.5 | 0.151 (inactive) | -0.018 (inactive)
24 | CS(=O)(=O)N1CCC(n2c(=O)c(Oc3ccc(F)cc3F)cc3cnc(NC4CCOCC4)nc32)CC1 | 112% | 64.5% (inactive) | 95% (inactive) | -0.51 | 2 | 0.107 (inactive) | 0.0035 (inactive)
25 | Nc1c(C(=O)c2ccc(-c3cccnc3)cc2)cnn1-c1ccc(F)cc1 | 93.2% | 36.7% (inactive) | 112% (inactive) | 0.835 | 5.5 | 0.226 (inactive) | -0.0025 (inactive)
26 | COc1ccc(O)c(C(=O)c2ccc(C(=O)NC3CCCNCC3NC(=O)c3ccncc3)cc2)c1F (stereo not given) | 115% | 83.5% (inactive) | 68.5% (active) | -3.04 | 10.5 | 0.105 (inactive) | 0.0035 (inactive)
27 | O=c1c(Oc2ccc(F)cc2F)cc2cnc(NC3CCOCC3)nc2n1C1CC1 | 113% | 52.9% (inactive) | 92.5% (inactive) | -0.435 | 4 | 0.269 (inactive) | -0.0095 (inactive)
28 | COc1cccc(C2=C(c3cn(C)c4ccc(Cl)cc34)C(=O)NC2=O)c1 | 197% | 11.6% (inactive) | 139% (inactive) | 0.245 | 13.5 | 0.277 (inactive) | -0.0075 (inactive)
29 | CC(C)(O)CCc1cccc(C(=O)c2cnn(-c3ccc(F)cc3)c2N)c1 | 105% | 56.9% (inactive) | 110% (inactive) | 0.16 | 1.5 | 0.0442 (inactive) | 0.0185 (inactive)
30 | CCNC(=O)C1CCCN2C(=O)CCC(NC(=O)C(Cc3ccc(OP(=O)(O)O)cc3)NC(C)=O)C(=O)N12 (stereo not given) | 95% | 44.7% (inactive) | 102% (inactive) | 0.145 | 6 | 0.215 (inactive) | -0.0005 (inactive)
31 | CC(O)CNc1cc(-c2[nH]c3cccnc3c2-c2ccc(F)cc2)ccn1 (stereo not given) | 229% | 13.2% (inactive) | 106% (inactive) | 0.42 | 4 | 0.042 (inactive) | 0.0055 (inactive)
32 | COc1ccc(CCN=C2NC(=O)C(=Cc3ccc4ncccc4c3)S2)cc1 | 99.3% | 48.7% (inactive) | 100% (inactive) | 0.55 | 3 | 0.381 (inactive) | 0.001 (inactive)
33 | O=C1NC(=NCc2ccccc2Cl)SC1=Cc1ccc2ncccc2c1 | 108% | 42.1% (inactive) | 95% (inactive) | -0.715 | 9 | 0.384 (inactive) | -0.0075 (inactive)
34 | COc1cc[nH]c1C=C1C(=O)Nc2ccc(F)c(I)c21 | 98.3% | 40.2% (inactive) | 98% (inactive) | 0.98 | 46 | 0.596 (inactive) | 0.0015 (inactive)
35 | O=C1NC(=O)C(=Cc2ccc3ncccc3c2)S1 | 98% | 60.7% (inactive) | 126% (active) | 3.21 | 5 | 0.206 (inactive) | 0.005 (inactive)
36 | O=C1NC(=NCCc2cccs2)SC1=Cc1ccc2ncccc2c1 | 118% | 40.6% (inactive) | 96% (inactive) | -0.36 | 4.5 | 0.079 (inactive) | -0.003 (inactive)
37 | COc1cccc(C2=C(c3cn(C)c4cc(C)ccc34)C(=O)NC2=O)c1 | 112% | 29% (inactive) | 98.5% (inactive) | -1.5 | 24 | 0.336 (inactive) | -0.005 (inactive)
38 | CC(=O)N[C@H](Cc1ccc(OP(=O)(O)O)cc1)C(=O)N[C@@H]1CCC(=O)N2CCC[C@@H](C(=O)N[C@H]3CCc4ccccc43)N2C1=O | 122% | 61.5% (inactive) | 95.5% (inactive) | 0.9 | 6 | 0.211 (inactive) | -0.003 (inactive)
39 | CCCn1cc(C2=C(c3cn(C)c4ccccc34)C(=O)NC2=O)c2ccccc21 | 101% | 78.5% (inactive) | 102% (inactive) | 0.09 | 17.5 | 0.158 (inactive) | 0.0035 (inactive)
40 | CN1CC2Cc3c(C4=C(c5cn(C)c6ccccc56)C(=O)NC4=O)c4ccccc4n3CC2C1 (stereo not given) | 79.3% and 90.1% | 36.7% (inactive) and 27% (inactive) | 98.5% (inactive) | -0.62 and -0.215 | 2.5 and 3.5 | 0.0121 (inactive) and 0.0134 (inactive) | -0.005 (inactive) and -0.0135 (inactive)
